From the supplement of paper PMC10127200
Structures can show the parent of a compound that is named as a salt.

Experiments:
Experiment in all cases: Euclidean distance of Cell Painting phenotypic profile (signed KS, 77 features) to DMSO centroid (dimensionless distance); 5 or 10 uM (library dependent); higher = stronger phenotypic change vs DMSO (phenoactivity)
Conditions in all cases: 48 h
[1] = tested on: 786-O
In short: (§1)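 Library compounds were applied at 10 or 5 uM, depending on the library, with 0.1% DMSO final, for 48 h to five cancer lines and a healthy fibroblast line. After staining, cells were imaged confocally at 20X across 9 fields per well, and Harmony extracted 77 features, each scored as a signed Kolmogorov-Smirnov statistic against vehicle wells on the same plate. Phenoactivity is the Euclidean distance between each profile and the median vehicle profile, with profiles first plate-position corrected, correlation-weighted and averaged over replicates at the top dose.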

[2] = tested on: A549
In short: as §1

[3] = tested on: DU145
In short: as §1

[4] = tested on: FB
In short: as §1

[5] = tested on: HEPG2
In short: as §1

[6] = tested on: OVCAR4
In short: as §1

| SMILES | Euclidean distance [1] | Euclidean distance [2] | Euclidean distance [3] | Euclidean distance [4] | Euclidean distance [5] | Euclidean distance [6] |
| --- | --- | --- | --- | --- | --- | --- |
| C[C@]12CCC3=C4CCC(=O)C=C4CC[C@H]3[C@@H]1CC[C@@]2(O)CC#N [Dienogest] | 1.53 | 0.862 | 1.61 | 1.08 | 1.12 | 1.39 |
| C[C@]12CCCN1CC1=NNC(=O)c3cc(F)cc4[nH]c2c1c34 [Pamiparib (BGB-290)] | 1.52 | 1.68 | 1.44 | 1.48 | 2.36 | 1.71 |
| CC1(C)CC(=O)c2c(C(F)(F)F)nn(-c3ccc(C(N)=O)c(N[C@H]4CC[C@H](OC(=O)CN)CC4)c3)c2C1 | 3.85 | 3.38 | 3.89 | 3.31 | 3.05 | 2.62 |
| CN(C)CCCN1c2ccccc2Sc2ccccc21 [Promazine hydrochloride] | 1.46 | 0.965 | 2.09 | 1.9 | 2.01 | 1.58 |
| CCOC(=O)c1c(N)sc2c1CCN(Cc1ccccc1)C2 [Tinoridine hydrochloride] | 1.51 | 0.9 | 1.2 | 1.13 | 0.814 | 1.31 |
| COc1cc(Nc2c(C#N)cnc3cc(OCCCN4CCN(C)CC4)c(OC)cc23)c(Cl)cc1Cl [Bosutinib (SKI-606)] | 3.85 | 3.56 | 2.93 | 3.66 | 3.22 | 4.14 |
| CCCCCCCCCC(=O)N[C@H]1[C@H](Oc2c3cc4cc2Oc2ccc(cc2Cl)[C@@H](O[C@@H]2O[C@H](CO)[C@@H](O)[C@H](O)[C@H]2NC(C)=O)[C@@H]2NC(=O)[C@H](NC(=O)[C@@H]4NC(=O)[C@H]4NC(=O)[C@@H](Cc5ccc(c(Cl)c5)O3)NC(=O)[C@H](N)c3ccc(O)c(c3)Oc3cc(O)cc4c3)c3ccc(O)c(c3)-c3c(OC4O[C@H](CO)[C@@H](O)[C@H](O)[C@@H]4O)cc(O)cc3[C@@H](C(=O)O)NC2=O)O[C@H](CO)[C@@H](O)[C@@H]1O (some centres not stated) [Teicoplanin] | 1.09 | 1.18 | 0.773 | 0.777 | 1.39 | 1.07 |
| COc1cccc(C=NCCN=Cc2cccc(OC)c2[O-])c1[O-].[Cl-].[Mn+3] | 1.28 | 0.596 | 0.577 | 0.887 | 2.11 | 1.14 |
| Cn1nnc(-c2ccc(-c3ccc(N4C[C@H](CO)OC4=O)cc3F)cn2)n1 [Tedizolid] | 1.38 | 1.13 | 0.583 | 0.908 | 1 | 1.01 |
| Cc1cccc(-c2[nH]ncc2-c2ccc3ncccc3n2)n1 | 0.773 | 0.733 | 0.91 | 1.15 | 0.71 | 0.807 |
| NC(=O)c1cccc2cn(-c3ccc([C@@H]4CCCNC4)cc3)nc12 [Niraparib (MK-4827) tosylate] | 2.41 | 2.21 | 1.59 | 2.49 | 2.86 | 1.92 |
| c1ccc2c(c1)CCCC2C1=NCCN1 (configuration not stated) [Tetrahydrozoline HCl] | 0.978 | 0.966 | 0.786 | 0.944 | 0.601 | 1.78 |
| CCc1nc(-c2cccc(C)c2)c(-c2ccnc(NC(=O)c3ccccc3)c2)s1 | 1.58 | 0.983 | 1.46 | 1.37 | 1.19 | 1.34 |
| CC1(C)S[C@@H]2[C@H](NC(=O)[C@H](N)c3ccccc3)C(=O)N2[C@H]1C(=O)OCOC(=O)[C@@H]1N2C(=O)C[C@H]2S(=O)(=O)C1(C)C [Sultamicillin Tosylate] | 1.06 | 1.18 | 0.926 | 1.01 | 0.775 | 0.992 |
| CC(C[N+](C)(C)C)OC(N)=O (configuration not stated) [Bethanechol chloride] | 1.22 | 0.995 | 0.866 | 0.979 | 1.03 | 0.949 |
| COc1ccc2c3c1O[C@H]1C[C@@H](O)C=C[C@@]31CCN(C)C2 [Galanthamine] | 0.802 | 1.14 | 0.605 | 0.959 | 0.423 | 0.852 |
| c1cc(-c2cnn3cc(-c4ccc(N5CCNCC5)cc4)cnc23)c2cccnc2c1 | 5.15 | 5.05 | 4.45 | 6.55 | 5.9 | 6.68 |
| COc1cc(O)c2c(c1)oc(=O)c1c3cc(O)c(O)cc3oc21 [Wedelolactone] | 1.08 | 1.94 | 1.02 | 2.37 | 2.5 | 2.37 |
| NS(=O)(=O)c1ccccc1 [Benzenesulfonamide] | 1.16 | 0.87 | 1.05 | 1.27 | 0.909 | 0.962 |
| CC(=O)CC/C=C(\C)CC/C=C(\C)CC/C=C(\C)CCC=C(C)C [Teprenone] | 1.06 | 0.693 | 0.749 | 1.12 | 1.1 | 1.23 |
| O=c1c(O)c(-c2ccc(O)cc2)oc2cc(O)cc(O)c12 [Kaempferol] | 1.49 | 0.589 | 0.883 | 1.36 | 0.783 | 1.45 |
| Cn1c(=O)c2c(ncn2CC2OCCO2)n(C)c1=O [Doxofylline] | 1.15 | 0.81 | 0.772 | 0.965 | 0.408 | 1.15 |
| CCN1/C(=C/C(C)=O)Sc2ccc(OC)cc21 | 0.422 | 0.711 | 1.03 | 0.64 | 1.98 | 0.872 |
| CCC(C)n1ncn(-c2ccc(N3CCN(c4ccc(OCC5COC(Cn6cncn6)(c6ccc(Cl)cc6Cl)O5)cc4)CC3)cc2)c1=O (configuration not stated) [Itraconazole] | 4.09 | 2.48 | 1.52 | 1.53 | 1.02 | 1 |

| SMILES | Euclidean distance [1] | Euclidean distance [2] | Euclidean distance [3] | Euclidean distance [4] | Euclidean distance [5] | Euclidean distance [6] |
| --- | --- | --- | --- | --- | --- | --- |
| CCO[C@@H]1OC(=O)C[C@@H]1NC(=O)[C@@H]1CCCN1C(=O)[C@@H](NC(=O)c1ccc(N)c(Cl)c1)C(C)(C)C | 0.836 | 1.87 | 2.17 | 1.85 | 1.04 | 1.35 |
| NC[C@@H]1O[C@H](O[C@H]2[C@@H](O)[C@H](O[C@@H]3[C@@H](O)[C@H](N)C[C@H](N)[C@H]3O[C@H]3O[C@H](CO)[C@@H](O)[C@H](O)[C@H]3N)O[C@@H]2CO)[C@H](N)[C@@H](O)[C@@H]1O [Paromomycin Sulfate] | 1.05 | 1.06 | 0.88 | 1.2 | 0.817 | 1 |
| Cc1ncc(-c2ccnc(Nc3ccc(S(C)(=O)=O)cc3)n2)n1C(C)C | 2.6 | 3.78 | 3.05 | 3.19 | 3.09 | 3.43 |
| OC(CCCN1CCCCC1)(c1ccccc1)c1ccccc1 [Diphenidol HCl] | 1.04 | 0.66 | 0.884 | 0.867 | 0.89 | 1.09 |
| OCc1cc([C@@H](O)CNCCCCCCOCCOCc2c(Cl)cccc2Cl)ccc1O [Vilanterol Trifenate] | 1.28 | 0.985 | 1.38 | 1.28 | 0.721 | 1.76 |
| CCCCc1nc(-c2ccc(OCCCN(CC)CC)cc2)cn1-c1ccc(Oc2ccc(Cl)cc2)cc1 [Azeliragon] | 6.58 | 4.65 | 0.73 | 3.3 | 1.05 | 1.71 |
| c1ccc2c(CC3=NCCN3)cccc2c1 [Naphazoline HCl] | 1.23 | 0.672 | 1.11 | 0.693 | 0.599 | 0.531 |
| CC1=C(C(=O)Nc2cc3cn[nH]c3cc2F)C(c2ccc(C(F)(F)F)cc2)CC(=O)N1 (configuration not stated) | 2.35 | 1.68 | 2.39 | 2.35 | 0.954 | 2.51 |
| CC(C)c1ccc(NC(=O)Cn2cnc3c2c(=O)n(C)c(=O)n3C)cc1 | 1.03 | 1.06 | 1.22 | 0.919 | 0.953 | 1.16 |
| CO/N=C(\C(=O)N[C@@H]1C(=O)N2C(C(=O)O)=C(CSc3nc(=O)c(O)nn3C)CS[C@H]12)c1csc(N)n1 [Ceftriaxone Sodium Trihydrate] | 1.01 | 0.779 | 1.23 | 0.836 | 0.792 | 0.926 |
| CCN(CC)CCNC(=O)c1cc(S(C)(=O)=O)ccc1OC [Tiapride Hydrochloride] | 0.725 | 0.496 | 0.652 | 0.955 | 0.542 | 0.874 |
| CCOc1cc2ncc(C#N)c(Nc3ccc(F)c(Cl)c3)c2cc1NC(=O)/C=C/CN(C)C [Pelitinib (EKB-569)] | 2.29 | 3.19 | 4.45 | 4.45 | 2.63 | 2.82 |
| O=C(O)CCCCC(CCSCc1ccccc1)SCc1ccccc1 (configuration not stated) | 0.848 | 0.928 | 1.09 | 0.687 | 0.938 | 0.821 |
| Nc1nc(=O)n([C@@H]2CS[C@H](CO)O2)cc1F [Emtricitabine] | 1.06 | 0.783 | 0.954 | 0.924 | 0.432 | 1.08 |
| CCCCOC(=O)c1ccc(N)cc1 [Butamben] | 1.09 | 0.881 | 0.906 | 1.05 | 0.737 | 1.03 |
| CN(C)CCC(c1ccc(Br)cc1)c1ccccn1 (configuration not stated) [Brompheniramine hydrogen maleate] | 1.21 | 0.63 | 1.13 | 1.18 | 0.5 | 1.36 |
| NNC(=O)c1ccncc1 [Isoniazid] | 1.4 | 1.36 | 0.961 | 1.16 | 0.573 | 0.885 |
| O=C1CC[C@@H](C(=O)N2CSC[C@H]2C(=O)O)N1 [Pidotimod] | 1.14 | 0.696 | 0.731 | 0.833 | 0.84 | 0.854 |
| O=C(CO)[C@@H](O)[C@H](O)[C@H](O)CO [Fructose] | 1.08 | 0.996 | 0.637 | 0.813 | 0.424 | 1.17 |
| CN1CCc2cc3c(cc2C(=O)Cc2ccc4c(c2C1)OCO4)OCO3 [Protopine] | 0.844 | 1.36 | 0.606 | 0.616 | 1.3 | 1.68 |
| CCC(=O)NS(=O)(=O)c1ccc(-c2c(-c3ccccc3)noc2C)cc1 [Parecoxib] | 0.575 | 0.57 | 0.471 | 1.11 | 0.593 | 0.719 |
| CC(=O)SCC(Cc1ccccc1)C(=O)NCC(=O)OCc1ccccc1 (configuration not stated) [Racecadotril] | 1.61 | 0.894 | 0.905 | 1.14 | 0.452 | 1.68 |
| COc1ccc(CNC(=O)Nc2ncc([N+](=O)[O-])s2)cc1 | 0.769 | 1.95 | 0.841 | 0.936 | 1.02 | 0.694 |
